# Assay outcomes: PubChem BioAssay, National Center for Advancing Translational Sciences (NCATS)
# In the library only some 6.9% were active in any assay of this set; here they are far more common.
# Vif-A3G inh = inhibitors of Vif-APOBEC3G interaction; Potency, µM (top dose mostly 46.1 µM), usual class: inhibitors; HeLa A3G-eYFP + Vif (tagged APOBEC3G with the HIV-1 protein that degrades it), YFP fluorescence, overnight; 410,000 tested, 0.076% active; Q9HC16; AID 602310; also: nearly all actives have a fitted effect of over 60% in size
# Target sequence (Q9HC16 whole entry, looked up): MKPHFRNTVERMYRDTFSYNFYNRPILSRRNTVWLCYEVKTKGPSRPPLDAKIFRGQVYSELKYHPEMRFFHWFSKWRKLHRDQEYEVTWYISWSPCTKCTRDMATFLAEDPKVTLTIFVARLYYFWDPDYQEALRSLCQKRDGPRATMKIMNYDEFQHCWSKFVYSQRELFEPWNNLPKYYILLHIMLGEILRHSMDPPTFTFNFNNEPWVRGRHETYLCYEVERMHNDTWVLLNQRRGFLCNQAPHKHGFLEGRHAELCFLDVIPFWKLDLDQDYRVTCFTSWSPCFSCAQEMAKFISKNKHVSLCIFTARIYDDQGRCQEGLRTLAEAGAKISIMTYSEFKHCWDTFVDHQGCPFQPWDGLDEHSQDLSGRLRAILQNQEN
#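 Read-out is eYFP fluorescence (Ex 488/Em 500-530) from Vif-expressing HeLa A3G-eYFP cells; more signal means A3G escaped Vif-mediated degradation. Cells plated overnight, compound pinned in, incubated overnight at 37 deg C.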
# Vif-A3F inh = blocks the Vif interaction with APOBEC3F; HeLa A3F-eYFP + Vif (tagged APOBEC3F with the HIV-1 protein that degrades it), YFP fluorescence increase; Potency, µM (titrated, usually from 46.1 µM); 390,000 tested, 0.2% active; AID 602313; also: nearly all actives have a fitted effect of over 65% in size
#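 HeLa cells stably expressing Vif plus C-terminally eYFP-tagged A3F were seeded, incubated overnight at 37 deg C, dosed with compound, incubated overnight again at 37 deg C. Yellow fluorescence (Ex 488/Em 500-530) reported blocked Vif-mediated A3F-eYFP degradation.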
# MCF10A rereplic = DNA re-replication induction in MCF 10a cells. MCF 10A DNA re-replication, Hoechst nuclear intensity, 48 h. 350,000 tested, 2.9% active. Potency, µM (series often up to 46.1 µM), hits mostly activators; also: nearly all actives have a fitted effect of over 50% in size
# Giardia killer = kills Giardia lamblia; Giardia lamblia trophozoite viability; activity change, % at 7.66 µM, hits read low; 340,000 tested, 0.15% active; AID 540267; in the data active = activity change below about -80%; inconclusive = between about -30% and that limit;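 also: parasites exposed to compound for two days anaerobically before the ATP read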
#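 Compounds were tested on trophozoites seeded at 100 cells/well and held 48 hrs at 37 deg C anaerobically. An ATP-based luminescent kit measured the remaining live cells.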
# SW480 rereplic = DNA re-replication induction in SW480 cells; Potency, µM (doses to about 46.1 µM), actives largely listed as activators; 340,000 tested, 1.8% active; SW480 DNA re-replication, Hoechst DNA content imaging, 48 h; AID 624297; also: nearly all actives have a fitted effect of over 55% in size
#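 SW480 cells exposed to compounds for 48 hr at 37 C, 5% CO2, then Hoechst-stained 40 min. Nuclear DNA content imaged by fluorescence scanning (405 nm excitation, 500-530 nm emission); re-replication scored as increased high-intensity nuclei.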
# IL-1B inflam inh = blocks inflammasome-driven IL-1 beta release. THP-1 LPS/ATP IL-1B secretion, AlphaLISA, 16 h; hits give low values. activity change, % at 57.5 µM. 360,000 tested, 4.7% active. AID 743279; in the data active = activity change below about -50%; inconclusive = mostly about -30% to -49%
#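 THP-1 cells pretreated 1 hr with compounds (up to 57.5 uM final), then stimulated with LPS (250 ng/mL final) plus ATP (1.25 mM final); secreted IL-1B measured by AlphaLISA after 16 hr, decreased signal indicating inhibition.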
# A number is an active result; n = inactive; u = inconclusive; x = no result given. Unless noted, calls follow the shape of the dose curve; as a rule, active = well fitted curve in the direction sought with a large enough effect; inconclusive = small, poorly fitted or top-dose-only effect, or another doubt; inactive = no such curve, though single readings can be large; an effect the other way counts as inactive or inconclusive.
SMILES,Vif-A3G inh,Vif-A3F inh,MCF10A rereplic,Giardia killer,SW480 rereplic,IL-1B inflam inh
O=C(/C=C/c1cccc([N+](=O)[O-])c1)NC(=S)Nc1ccc(CN2CCOCC2)cc1,n,n,n,n,u,-94.0
CC1CCc2[nH]c3ccc(C(=O)O)cc3c2C1 (configuration not stated),n,n,n,n,u,n
O=C(Nc1nc2ccccc2[nH]1)c1ccccc1F,u,n,u,-89,u,n
CCc1ccc(NC(=O)C[n+]2cc(-c3ccc(C)cc3)n3c2CCC3)cc1,n,n,n,n,n,u
O=[N+]([O-])c1ccc(N2CCN(c3ccccc3)CC2)nc1,n,n,n,n,n,n
Cc1ccc(CN(Cc2ccco2)C(=O)COc2ccc(Cl)cc2)o1,n,n,x,x,x,x
O=C(c1ccc2c(c1)N(Cc1c(F)cccc1Cl)C(=O)c1ccccc1S2)N1CCCC1,n,n,x,x,x,x
CCN(CC)CCNc1ccc(C)c2sc3ccc(O)cc3c(=O)c12,n,u,n,n,u,-101
Cc1cc(C(=O)N2CCN(c3ccccc3O)CC2)c(C)o1,n,n,n,n,n,n
COc1ccc2oc(C(=O)C3CC3)c(N)c2c1,n,n,n,n,n,n
O=C1CN(C(=O)c2cccc(Br)c2)c2ccccc2N1,u,n,23.1µM,n,u,n
CCc1cccc(C)c1NC(=O)CCCSc1nc2ccccc2s1,n,n,u,n,n,n
CC1(CCc2ccc3c(c2)OCO3)NCCc2c1[nH]c1ccccc21 (configuration not stated),n,n,u,n,u,-57
O=C(NCc1ccco1)c1sc(=S)n2c1[nH]c(=O)c1ccccc12,n,n,u,n,n,-59
O=C(CN1C(=O)COc2ccc(S(=O)(=O)N3CCCCCC3)cc21)N1CCN(c2ccc(F)cc2)CC1,n,n,x,x,x,x
COc1cccc(Nc2nc3ccc(OC)cc3s2)c1,n,n,n,n,n,-172.3
c1ccc(CNCCCNCCCCNCCCNCc2ccccc2)cc1,n,n,6.51µM,n,u,-109.7
COc1ccc(Nc2c(-c3ccc(C)o3)nc3cc(C)ccn23)cc1,n,n,x,x,x,x
Cc1ccc(C2C3CSCC=C3C(C#N)=C(N)C2(C#N)C#N)cc1 (configuration not stated),n,u,u,n,n,u
Cc1cccc(NC(=O)Cn2cc(C(=O)C3CC3)c3ccccc32)c1,n,n,n,n,n,n
Cc1cc(=O)n(Cc2cccc(Cl)c2)c2c1c(C)nn2-c1ccccc1,n,n,x,x,x,x
COc1cccc(-c2ccc(NC(=O)C3CCCN(CCCn4nc(C)cc4C)C3)cc2)c1 (configuration not stated),n,n,u,n,21µM,n
COC(=O)c1ccc2c(c1)N(CC(=O)Nc1ccc(C)cc1Cl)C(=O)c1ccccc1S2,n,u,x,x,x,x
Cc1ccc(NC(=O)CCC(=O)NNC(=O)Cc2ccccc2)cc1C,n,n,1.8µM,n,n,n
COc1ccccc1N1CCN(C(=O)c2ccc3[nH]c(C)c(C)c3c2)CC1,u,n,u,n,2.3µM,n
CCOC(=O)C1=C(C)OC(N)=C(C#N)C1c1cc(F)ccc1F (configuration not stated),n,n,n,n,n,-66
Cc1ccc(-n2nc3c(N4CCC(C(=O)NCc5ccccc5Cl)CC4)nnc(C)c3c2C)cc1,n,n,x,x,x,x
Cc1ccc(CNC(=O)c2c(O)nc3ccccn3c2=O)cc1,n,n,x,x,x,x
